# From ChEMBL document CHEMBL1961873, “Compounds: GSK PKIS; Assays: Nanosyn kinase panel” (2012)
# Columns and labels:
# [1] = molecular target: T1, Aurora kinase A (Homo sapiens) (UniProt O14965); details: at 1 µM;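 further: values are mean percent inhibition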
# T1 sequence (whole entry): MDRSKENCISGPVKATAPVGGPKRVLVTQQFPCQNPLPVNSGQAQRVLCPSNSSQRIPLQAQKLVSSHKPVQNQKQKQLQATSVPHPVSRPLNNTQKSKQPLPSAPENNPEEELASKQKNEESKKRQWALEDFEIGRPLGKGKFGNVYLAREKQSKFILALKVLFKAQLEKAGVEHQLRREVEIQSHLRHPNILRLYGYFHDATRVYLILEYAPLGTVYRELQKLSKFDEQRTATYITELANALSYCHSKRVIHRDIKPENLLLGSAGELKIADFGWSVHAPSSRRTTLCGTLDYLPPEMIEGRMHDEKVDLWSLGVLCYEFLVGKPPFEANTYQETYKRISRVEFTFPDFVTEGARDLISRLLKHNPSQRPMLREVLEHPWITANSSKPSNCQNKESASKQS
# [2] = molecular target: Aurora kinase B (Homo sapiens) (UniProt Q96GD4); details: at 0.1 µM
# [3] = molecular target: Aurora kinase B (Homo sapiens) (UniProt Q96GD4); details: at 1 µM
# [4] = molecular target: T2, Aurora kinase C (Homo sapiens) (UniProt Q9UQB9); details: at 0.1 µM
# T2 sequence (whole entry): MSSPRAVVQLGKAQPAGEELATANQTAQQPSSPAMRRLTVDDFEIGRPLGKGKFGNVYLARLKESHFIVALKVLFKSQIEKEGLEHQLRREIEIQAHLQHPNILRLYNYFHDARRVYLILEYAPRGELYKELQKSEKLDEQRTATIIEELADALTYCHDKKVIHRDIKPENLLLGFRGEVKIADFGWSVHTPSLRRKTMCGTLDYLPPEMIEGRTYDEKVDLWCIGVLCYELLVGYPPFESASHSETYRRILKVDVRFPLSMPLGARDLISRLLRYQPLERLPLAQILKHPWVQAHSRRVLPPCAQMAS
# [5] = molecular target: T2, Aurora kinase C (Homo sapiens); details: at 1 µM
# [6] = molecular target: Serine/threonine-protein kinase 10 (Homo sapiens) (UniProt O94804); details: at 0.1 µM
# [7] = molecular target: Serine/threonine-protein kinase 10 (Homo sapiens) (UniProt O94804); details: at 1 µM
# [8] = molecular target: T3, Mitogen-activated protein kinase kinase kinase kinase 2 (Homo sapiens) (UniProt Q12851); details: at 0.1 µM
# T3 sequence (whole entry): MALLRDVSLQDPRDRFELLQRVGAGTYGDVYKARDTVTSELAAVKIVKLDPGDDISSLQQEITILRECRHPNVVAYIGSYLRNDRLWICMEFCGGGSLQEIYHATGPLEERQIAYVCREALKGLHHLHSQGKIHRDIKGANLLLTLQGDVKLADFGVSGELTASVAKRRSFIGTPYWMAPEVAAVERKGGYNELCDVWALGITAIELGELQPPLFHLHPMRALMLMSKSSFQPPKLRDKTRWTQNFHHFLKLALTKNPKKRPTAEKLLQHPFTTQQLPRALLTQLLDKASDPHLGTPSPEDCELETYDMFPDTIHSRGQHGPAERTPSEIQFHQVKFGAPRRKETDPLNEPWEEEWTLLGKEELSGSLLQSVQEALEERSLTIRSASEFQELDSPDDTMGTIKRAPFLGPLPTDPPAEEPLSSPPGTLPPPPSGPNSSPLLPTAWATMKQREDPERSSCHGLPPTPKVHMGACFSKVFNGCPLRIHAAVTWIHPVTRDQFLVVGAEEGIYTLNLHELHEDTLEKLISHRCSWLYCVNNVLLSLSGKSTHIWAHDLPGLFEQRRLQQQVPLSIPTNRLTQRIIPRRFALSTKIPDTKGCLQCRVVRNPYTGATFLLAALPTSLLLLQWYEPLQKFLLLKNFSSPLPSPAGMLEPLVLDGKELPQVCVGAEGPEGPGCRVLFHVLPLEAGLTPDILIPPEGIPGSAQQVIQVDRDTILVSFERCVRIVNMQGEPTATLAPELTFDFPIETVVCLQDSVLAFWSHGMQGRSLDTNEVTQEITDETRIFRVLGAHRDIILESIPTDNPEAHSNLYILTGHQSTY
# [9] = molecular target: T3, Mitogen-activated protein kinase kinase kinase kinase 2 (Homo sapiens); details: at 1 µM
# [10] = molecular target: Mitogen-activated protein kinase kinase kinase kinase 4 (Homo sapiens) (UniProt O95819); details: at 0.1 µM
# [11] = molecular target: Mitogen-activated protein kinase kinase kinase kinase 4 (Homo sapiens) (UniProt O95819); details: at 1 µM
# [12] = molecular target: Dual specificity mitogen-activated protein kinase kinase 1 (Homo sapiens) (UniProt Q02750); details: at 0.1 µM
# [13] = molecular target: Dual specificity mitogen-activated protein kinase kinase 1 (Homo sapiens) (UniProt Q02750); details: at 1 µM
# [14] = molecular target: Misshapen-like kinase 1 (Homo sapiens) (UniProt Q8N4C8); details: at 0.1 µM
# [15] = molecular target: Misshapen-like kinase 1 (Homo sapiens) (UniProt Q8N4C8); details: at 1 µM
# [16] = molecular target: T4, Serine/threonine-protein kinase 4 (Homo sapiens) (UniProt Q13043); details: at 0.1 µM
# T4 sequence (whole entry): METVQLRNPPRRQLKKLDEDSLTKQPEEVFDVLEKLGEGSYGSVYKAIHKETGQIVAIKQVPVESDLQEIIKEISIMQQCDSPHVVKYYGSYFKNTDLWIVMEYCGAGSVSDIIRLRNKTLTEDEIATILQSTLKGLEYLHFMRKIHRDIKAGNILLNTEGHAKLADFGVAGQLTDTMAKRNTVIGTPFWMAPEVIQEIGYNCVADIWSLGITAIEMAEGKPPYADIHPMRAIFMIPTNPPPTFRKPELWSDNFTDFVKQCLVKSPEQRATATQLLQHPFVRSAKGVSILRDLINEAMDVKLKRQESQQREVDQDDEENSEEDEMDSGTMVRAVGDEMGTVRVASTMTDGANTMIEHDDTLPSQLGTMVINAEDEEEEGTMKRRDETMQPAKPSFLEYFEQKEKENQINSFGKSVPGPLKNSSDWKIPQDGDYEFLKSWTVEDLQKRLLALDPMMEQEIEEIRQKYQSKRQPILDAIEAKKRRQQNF
# [17] = molecular target: T4, Serine/threonine-protein kinase 4 (Homo sapiens); details: at 1 µM
# [18] = molecular target: T5, Serine/threonine-protein kinase 3 (Homo sapiens) (UniProt Q13188); details: at 0.1 µM
# T5 sequence (whole entry): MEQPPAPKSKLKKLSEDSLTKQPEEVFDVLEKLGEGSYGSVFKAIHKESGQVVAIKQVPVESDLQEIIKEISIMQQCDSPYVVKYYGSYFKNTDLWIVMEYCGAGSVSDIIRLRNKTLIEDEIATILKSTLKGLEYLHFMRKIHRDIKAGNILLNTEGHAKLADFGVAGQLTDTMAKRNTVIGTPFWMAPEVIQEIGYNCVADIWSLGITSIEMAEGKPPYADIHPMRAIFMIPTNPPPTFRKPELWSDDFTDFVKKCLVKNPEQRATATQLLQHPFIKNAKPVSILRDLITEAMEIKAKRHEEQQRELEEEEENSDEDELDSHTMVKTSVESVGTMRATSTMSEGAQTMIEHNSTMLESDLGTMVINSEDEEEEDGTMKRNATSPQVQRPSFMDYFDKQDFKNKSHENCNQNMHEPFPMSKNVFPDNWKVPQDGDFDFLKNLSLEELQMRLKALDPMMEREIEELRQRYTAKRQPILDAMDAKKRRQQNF
# [19] = molecular target: T5, Serine/threonine-protein kinase 3 (Homo sapiens); details: at 1 µM
# [20] = molecular target: Serine/threonine-protein kinase 26 (Homo sapiens) (UniProt Q9P289); details: at 0.1 µM
# Serine/threonine-protein kinase 26 (Homo sapiens), sequence (Q9P289 2-416 limits assumed): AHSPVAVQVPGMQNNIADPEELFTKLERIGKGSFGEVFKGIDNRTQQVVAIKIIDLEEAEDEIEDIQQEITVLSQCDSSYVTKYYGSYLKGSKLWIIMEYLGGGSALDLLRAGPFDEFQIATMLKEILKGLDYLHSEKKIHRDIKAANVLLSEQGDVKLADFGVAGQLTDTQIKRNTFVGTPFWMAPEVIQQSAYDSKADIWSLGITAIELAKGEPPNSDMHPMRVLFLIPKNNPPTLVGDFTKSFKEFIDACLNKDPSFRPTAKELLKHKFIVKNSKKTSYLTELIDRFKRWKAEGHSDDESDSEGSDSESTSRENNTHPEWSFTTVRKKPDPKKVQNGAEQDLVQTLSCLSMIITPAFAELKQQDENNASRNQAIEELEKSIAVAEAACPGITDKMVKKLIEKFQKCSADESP
# Dual specificity mitogen-activated protein kinase kinase 1 (Homo sapiens), sequence (Q02750 whole entry): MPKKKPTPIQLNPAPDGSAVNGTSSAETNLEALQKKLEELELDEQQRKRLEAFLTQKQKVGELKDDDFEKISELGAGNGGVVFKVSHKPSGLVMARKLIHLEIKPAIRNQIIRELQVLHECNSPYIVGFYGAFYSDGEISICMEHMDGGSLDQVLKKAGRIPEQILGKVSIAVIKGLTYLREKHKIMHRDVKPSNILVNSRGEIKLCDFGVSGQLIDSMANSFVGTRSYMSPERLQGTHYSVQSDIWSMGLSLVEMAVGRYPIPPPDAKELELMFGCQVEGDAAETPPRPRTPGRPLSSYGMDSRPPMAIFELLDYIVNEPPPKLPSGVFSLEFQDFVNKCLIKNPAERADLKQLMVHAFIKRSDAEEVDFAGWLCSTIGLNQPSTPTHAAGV
# Aurora kinase B (Homo sapiens), sequence (Q96GD4 whole entry): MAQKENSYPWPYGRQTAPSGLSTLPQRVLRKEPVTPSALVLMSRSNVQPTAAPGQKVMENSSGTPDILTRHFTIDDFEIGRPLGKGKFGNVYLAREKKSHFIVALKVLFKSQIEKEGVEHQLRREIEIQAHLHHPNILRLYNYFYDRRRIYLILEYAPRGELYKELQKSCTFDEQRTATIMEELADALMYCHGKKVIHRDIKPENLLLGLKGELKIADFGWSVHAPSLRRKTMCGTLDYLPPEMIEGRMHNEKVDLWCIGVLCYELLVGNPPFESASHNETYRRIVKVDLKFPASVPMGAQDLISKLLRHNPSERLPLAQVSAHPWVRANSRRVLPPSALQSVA
# Misshapen-like kinase 1 (Homo sapiens), sequence (Q8N4C8 whole entry, looked up): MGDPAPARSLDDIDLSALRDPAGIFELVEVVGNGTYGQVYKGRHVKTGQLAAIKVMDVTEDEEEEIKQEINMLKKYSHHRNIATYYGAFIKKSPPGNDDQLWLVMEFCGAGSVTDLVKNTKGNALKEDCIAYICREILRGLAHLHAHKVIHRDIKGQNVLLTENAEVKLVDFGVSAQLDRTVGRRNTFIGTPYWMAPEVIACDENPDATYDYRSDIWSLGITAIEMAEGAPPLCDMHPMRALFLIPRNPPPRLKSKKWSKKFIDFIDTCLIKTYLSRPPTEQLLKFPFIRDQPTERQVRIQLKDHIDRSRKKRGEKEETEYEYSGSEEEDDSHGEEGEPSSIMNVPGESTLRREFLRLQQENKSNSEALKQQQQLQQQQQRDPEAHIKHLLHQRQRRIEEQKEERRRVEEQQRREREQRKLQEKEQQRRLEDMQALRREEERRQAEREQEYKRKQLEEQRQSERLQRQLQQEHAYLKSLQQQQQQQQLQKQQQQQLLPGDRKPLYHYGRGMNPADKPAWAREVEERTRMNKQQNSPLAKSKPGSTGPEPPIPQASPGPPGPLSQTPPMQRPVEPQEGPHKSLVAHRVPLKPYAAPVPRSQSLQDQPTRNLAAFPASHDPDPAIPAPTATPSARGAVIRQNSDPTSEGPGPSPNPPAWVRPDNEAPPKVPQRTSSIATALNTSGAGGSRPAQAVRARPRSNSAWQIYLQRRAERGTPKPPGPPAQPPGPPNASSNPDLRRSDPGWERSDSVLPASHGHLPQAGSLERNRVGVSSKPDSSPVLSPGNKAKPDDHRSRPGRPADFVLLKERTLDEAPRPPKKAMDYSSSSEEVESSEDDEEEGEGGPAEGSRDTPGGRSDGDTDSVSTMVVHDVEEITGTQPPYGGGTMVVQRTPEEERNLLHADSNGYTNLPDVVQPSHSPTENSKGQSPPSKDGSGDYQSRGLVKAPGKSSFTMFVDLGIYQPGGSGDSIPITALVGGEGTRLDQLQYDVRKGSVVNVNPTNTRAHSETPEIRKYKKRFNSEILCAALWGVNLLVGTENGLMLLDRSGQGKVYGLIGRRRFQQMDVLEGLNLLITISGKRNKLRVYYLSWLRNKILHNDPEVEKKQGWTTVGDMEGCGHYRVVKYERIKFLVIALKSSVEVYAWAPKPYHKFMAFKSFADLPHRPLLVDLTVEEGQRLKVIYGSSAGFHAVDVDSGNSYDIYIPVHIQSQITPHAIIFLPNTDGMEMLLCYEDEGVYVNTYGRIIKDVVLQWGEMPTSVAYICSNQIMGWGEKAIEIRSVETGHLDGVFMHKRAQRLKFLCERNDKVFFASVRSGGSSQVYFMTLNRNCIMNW
# Mitogen-activated protein kinase kinase kinase kinase 4 (Homo sapiens), sequence (O95819 2-1239 limits assumed): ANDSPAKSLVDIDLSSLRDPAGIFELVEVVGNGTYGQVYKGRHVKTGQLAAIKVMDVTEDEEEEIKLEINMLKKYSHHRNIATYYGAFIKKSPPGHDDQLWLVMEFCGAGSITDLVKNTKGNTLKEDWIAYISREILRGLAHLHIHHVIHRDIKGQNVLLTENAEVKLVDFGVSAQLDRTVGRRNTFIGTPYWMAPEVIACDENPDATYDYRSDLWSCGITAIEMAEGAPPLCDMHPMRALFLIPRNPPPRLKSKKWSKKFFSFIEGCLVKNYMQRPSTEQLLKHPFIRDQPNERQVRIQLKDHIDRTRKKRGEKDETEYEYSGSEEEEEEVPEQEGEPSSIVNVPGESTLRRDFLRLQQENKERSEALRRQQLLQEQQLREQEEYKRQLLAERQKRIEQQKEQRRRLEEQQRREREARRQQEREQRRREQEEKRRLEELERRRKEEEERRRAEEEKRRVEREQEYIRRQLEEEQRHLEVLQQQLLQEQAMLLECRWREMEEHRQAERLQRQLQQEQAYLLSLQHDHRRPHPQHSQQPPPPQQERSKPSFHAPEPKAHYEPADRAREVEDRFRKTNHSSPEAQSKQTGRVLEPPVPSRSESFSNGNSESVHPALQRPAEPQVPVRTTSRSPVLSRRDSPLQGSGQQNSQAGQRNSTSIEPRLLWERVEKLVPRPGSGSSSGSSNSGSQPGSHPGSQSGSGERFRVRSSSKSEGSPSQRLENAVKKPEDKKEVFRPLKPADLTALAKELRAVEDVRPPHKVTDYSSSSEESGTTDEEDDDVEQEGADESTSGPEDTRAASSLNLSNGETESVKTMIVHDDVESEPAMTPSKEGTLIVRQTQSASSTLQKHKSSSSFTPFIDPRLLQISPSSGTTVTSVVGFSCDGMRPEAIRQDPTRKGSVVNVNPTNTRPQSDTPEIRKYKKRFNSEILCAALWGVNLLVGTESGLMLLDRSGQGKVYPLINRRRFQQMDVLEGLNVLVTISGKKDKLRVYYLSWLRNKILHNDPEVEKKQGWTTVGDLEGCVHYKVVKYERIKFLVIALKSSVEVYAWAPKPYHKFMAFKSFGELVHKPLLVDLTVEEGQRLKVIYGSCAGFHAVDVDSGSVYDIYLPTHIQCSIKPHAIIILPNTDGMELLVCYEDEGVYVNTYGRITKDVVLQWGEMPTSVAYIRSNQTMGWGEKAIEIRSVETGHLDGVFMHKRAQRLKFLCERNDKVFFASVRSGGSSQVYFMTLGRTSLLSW
# Serine/threonine-protein kinase 10 (Homo sapiens), sequence (O94804 whole entry, looked up): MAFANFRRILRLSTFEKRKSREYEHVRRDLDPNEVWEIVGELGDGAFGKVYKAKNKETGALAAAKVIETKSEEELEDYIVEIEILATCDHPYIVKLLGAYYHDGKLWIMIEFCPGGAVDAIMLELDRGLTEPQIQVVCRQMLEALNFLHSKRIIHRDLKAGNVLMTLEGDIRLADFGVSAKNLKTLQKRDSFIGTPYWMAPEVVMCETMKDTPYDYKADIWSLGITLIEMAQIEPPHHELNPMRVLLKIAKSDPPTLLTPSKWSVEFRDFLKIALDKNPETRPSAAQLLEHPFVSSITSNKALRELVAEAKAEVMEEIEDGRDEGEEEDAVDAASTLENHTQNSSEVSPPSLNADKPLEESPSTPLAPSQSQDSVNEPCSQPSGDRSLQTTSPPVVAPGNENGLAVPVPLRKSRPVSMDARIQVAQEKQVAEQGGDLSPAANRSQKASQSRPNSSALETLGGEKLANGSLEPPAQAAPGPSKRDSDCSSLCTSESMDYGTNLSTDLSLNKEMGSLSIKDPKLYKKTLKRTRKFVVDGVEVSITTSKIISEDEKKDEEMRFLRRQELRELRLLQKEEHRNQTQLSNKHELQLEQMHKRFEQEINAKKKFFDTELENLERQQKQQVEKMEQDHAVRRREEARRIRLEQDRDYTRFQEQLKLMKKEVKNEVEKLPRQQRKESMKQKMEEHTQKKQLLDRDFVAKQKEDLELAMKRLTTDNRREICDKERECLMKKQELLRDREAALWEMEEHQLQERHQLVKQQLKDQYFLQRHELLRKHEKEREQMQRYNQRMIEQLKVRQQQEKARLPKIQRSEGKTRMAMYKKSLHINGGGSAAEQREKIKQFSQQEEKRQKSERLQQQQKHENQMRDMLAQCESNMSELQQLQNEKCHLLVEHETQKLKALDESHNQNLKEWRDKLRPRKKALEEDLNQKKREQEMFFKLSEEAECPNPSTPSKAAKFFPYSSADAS
Structure (SMILES),inhibition [1] [%],inhibition [2] [%],inhibition [3] [%],inhibition [4] [%],inhibition [5] [%],inhibition [6] [%],inhibition [7] [%],inhibition [8] [%],inhibition [9] [%],inhibition [10] [%],inhibition [11] [%],inhibition [12] [%],inhibition [13] [%],inhibition [14] [%],inhibition [15] [%],inhibition [16] [%],inhibition [17] [%],inhibition [18] [%],inhibition [19] [%],inhibition [20] [%]
c1cnn2ncc(-c3ccnc(Nc4ccc5c(c4)OCCO5)n3)c2c1,85.5,14.4,65.2,18.8,96.8,5.98,23.8,13.6,56.5,11.3,51.5,7.35,27.8,9.95,40.4,7.88,19.1,7.54,16.1,-1.31
Cc1cccc(-c2n[nH]cc2-c2ccc3ncccc3n2)n1,2.37,-1.18,4.2,0.3,-2.95,3.36,7.9,1.72,0.72,5.33,30.9,1.75,1.88,4.05,19.5,-0.22,0.4,-0.46,0.93,-1.15
NS(=O)(=O)c1ccc(N/N=C2\C(=O)Nc3ccc(C(=O)NCCc4c[nH]cn4)cc32)cc1,41.2,6,26.8,3.9,31.5,3.71,8.99,1.62,6.59,10.5,40,6.81,16.3,11.2,32.6,56.3,86.7,46.5,83.5,-0.45
CS(=O)(=O)CCNCc1ccc(-c2ccc3ncnc(Nc4ccc(OCc5ccccc5)c(Cl)c4)c3c2)o1,1.2,2.22,10.4,1.18,7.9,1.97,8.82,3.3,7.74,2.21,3.37,1.17,1.86,1.93,1.65,0.89,2.54,-1.21,0.47,0.75
CS(=O)(=O)CCNCc1nc(-c2ccc3ncnc(Nc4ccc(F)c(Cl)c4)c3c2)cs1,9.04,3.41,6.36,2.51,-0.59,5.44,27.7,1.34,2.52,3.38,4.84,1.19,2.66,2.93,3.2,4.8,6.35,5.67,4.59,2.56
CCn1c(-c2nonc2N)nc2c(C#CC(C)(C)O)nc(OC[C@@H](N)c3ccccc3)cc21,11.7,2.1,7.36,4.3,-0.02,-0.81,7.62,0.61,8.96,1.21,14.1,-0.93,3.8,-1.26,9.85,-2.01,15.2,-1.88,11.8,1.4
COC(=O)Nc1nc2cc(Oc3ccc(NC(=O)Nc4cccc(C(=O)O)c4)cc3)ccc2[nH]1,12.8,-1.26,9.37,0.03,37.7,0.65,7.1,0.68,1.11,0.99,5.9,0.36,0.97,1.59,4.38,7.79,11.2,7.55,10.9,1.75
CC(C)=Cc1cccc2c1/C(=N/Nc1ccc(S(N)(=O)=O)cc1)C(=O)N2,93.1,8.72,45,5.14,65.6,1.18,10.2,1.89,6.11,3.27,31.3,0.02,2.23,3.63,25.1,66.6,84.5,52.6,82.4,4.55
COc1cc2c(cc1Nc1nc(N3CCc4ccccc43)c3cc[nH]c3n1)N(C(=O)CN(C)C)CC2,2.61,0.77,3.08,0.6,8.2,1.91,1.24,0.88,3.15,1.37,2.27,1.49,2.14,3.79,-0.01,5.66,6.86,6.28,5.22,-0.61
CC1=C(C(=O)Nc2ccc3[nH]ncc3c2)C(c2ccc(F)cc2)NC(=O)N1 (centres undefined),62.7,3.96,18.5,2.09,26.9,1.26,5.18,1.97,3.21,7.49,11.1,2.25,5.95,7.37,13,1.11,5.91,1.29,6.58,0.66
CN(C)c1cc2c(Nc3ccc4nc(Cc5ccccc5)[nH]c4c3)ncnc2cn1,11.5,6.09,27.4,5.94,40.3,6.78,14.4,1.35,2.07,7.88,9.42,6.17,5.42,8.81,9.2,4.35,3.57,4.95,2.18,-1.17
Nc1nc(-c2ccccn2)c(-c2ccc3ncccc3n2)s1,9.43,1.61,8.29,2.42,–,2.91,5.82,0.08,2.92,5.35,9.69,2.95,2.78,5.37,7.86,5.62,6.85,5.79,6.4,-2.14
[O-][S+]1CCN(Cc2ccc(-c3ccc4ncnc(Nc5ccc(OCc6ccccc6)c(F)c5)c4c3)o2)CC1,5.78,1.65,4.29,0.94,7.34,2.71,6.62,0.36,1.57,3.5,-0.28,2.4,3.03,4.17,1.42,2.61,2.36,2.82,3.06,-0.81
COc1cccc(-n2ncc3c(N/N=C/c4cccc(F)c4)ncnc32)c1,16.9,-1,7.83,-2.12,1.75,3.91,11.8,1.55,4.59,7.45,35,3.46,3.27,7.28,25.8,3.89,8.39,2.89,6.96,-0.8
